From PubChem BioAssay AID1159580 (chemical genetic matrix, 2015)
The whole screen tested about 5,500 compounds, of which about 2,000 (36%) were called active. Inconclusive results (about 18%) are left out. Cut-off read from the data, not from the text of the source: active = normalized growth mostly below about 0.91 (no sharp cut-off); inconclusive = no clear call, values can overlap the other calls; inactive = mostly above about 0.92. Some of the results follow.

Experiment: chemical genetic growth profiling, strain panel (AID 1159580);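 note: tested at 20 µM; growth read once vehicle control cultures reached saturation at 30 °C; 1 = growth at the plate median or of vehicle wells; lower values mean less growth of the strain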
Details: S. cerevisiae deletion strains, growth OD

Measured: normalized growth

CC(=O)O[C@@H]1C[C@@]2(C)[C@H](c3ccoc3)C[C@H]3O[C@]32[C@]2(C)C(=O)C(O)=C3C(C)(C)C(=O)C=C[C@]3(C)C12 (stereo partly drawn)
inactive: locus YJL187C, strain SWE1 (second series), hits give low values 0.958 | locus YJL187C, strain SWE1, hits give low values 0.953 | locus YJR043C, strain POL32, hits give low values 0.97 | locus YJR066W, strain TOR1, hits give low values 0.888 | locus YKL009W, strain mrt4, hits give low values 0.94 | locus YKL068W, hits give low values 0.962 | locus YKL085W, strain MDH1 (second series), hits give low values 0.993 | locus YKL085W, strain MDH1, hits give low values 0.993 | locus YKL160W, strain elf1, hits give low values 0.969 | locus YKR026C, strain gcn3, hits give low values 0.965 | locus YKR091W, strain srl3, hits give low values 0.971 | locus YLL001W, strain dnm1, hits give low values 0.979 | locus YLL026W, hits give low values 0.96 | locus YLL041C, strain sdh2, hits give low values 0.976 | locus YLR027C, strain aat2, hits give low values 0.942 | locus YLR058C, strain SHM2, hits give low values 0.936 | locus YLR102C, strain apc9, hits give low values 0.958 | locus YLR113W, strain HOG1, hits give low values 0.911 | locus YLR258W, strain gsy2, hits give low values 0.948 | locus YLR342W, strain FKS1, hits give low values 0.921 | locus YLR357W, strain rsc2, hits give low values 1.03 | locus YLR370C, strain arc18, hits give low values 0.927 | locus YLR384C, strain iki3, hits give low values 0.956 | locus YML016C, strain PPZ1, hits give low values 0.946 | locus YML120C, strain ndi1, hits give low values 0.961 | locus YML124C, strain tub3, hits give low values 0.963 | locus YMR058W, strain fet3, hits give low values 0.937 | locus YMR078C, strain ctf18, hits give low values 0.925 | locus YMR125W, strain sto1, hits give low values 0.957 | locus YMR129W, hits give low values 0.977 | locus YMR205C, strain PFK2, hits give low values 0.886 | locus YMR223W, strain ubp8, hits give low values 0.922 | locus YMR307W, strain GAS1, hits give low values 0.61 | locus YNL067W, strain RPL9B, hits give low values 0.985 | locus YNL128W, strain TEP1, hits give low values 0.914 | locus YNL183C, strain NPR1, hits give low values 0.909 | locus YNL209W, strain ssb2, hits give low values 0.974 | locus YNL233W, strain BNI4, hits give low values 0.935 | locus YNL248C, strain rpa49, hits give low values 0.952 | locus YNL250W, strain rad50, hits give low values 1.02 | locus YNL271C, strain bni1, hits give low values 0.945 | locus YNL298W, strain CLA4, hits give low values 0.953 | locus YNL322C, strain KRE1 (second series), hits give low values 0.956 | locus YNR049C, strain mso1, hits give low values 0.959 | locus YOL006C, strain TOP1, hits give low values 0.771 | locus YOL012C, strain htz1 0.819 | locus YOR001W, strain rrp6, hits give low values 0.92 | locus YOR061W, strain CKA2, hits give low values 0.923 | locus YOR069W, strain VPS5, hits give low values 0.969 | locus YOR070C, strain gyp1, hits give low values 0.949 | locus YOR080W, strain dia2, hits give low values 0.965 | locus YOR083W, strain WHI5, hits give low values 0.976 | locus YOR106W, strain vam3, hits give low values 0.942 | locus YOR136W, strain idh2, hits give low values 0.941 | locus YOR231W, strain MKK1, hits give low values 0.918 | locus YOR265W, strain rbl2, hits give low values 0.963 | locus YOR290C, strain snf2, hits give low values 0.929 | locus YOR316C, strain cot1, hits give low values 0.962 | locus YPL055C, strain LGE1, hits give low values 0.803 | locus YPL078C, strain atp4, hits give low values 0.973 | locus YPL106C, strain sse1, hits give low values 0.974 | locus YPL240C, strain hsp82, hits give low values 0.956 | locus YPL241C, strain CIN2, hits give low values 0.966 | locus YPL256C, strain CLN2, hits give low values 0.91 | locus YPR119W, strain clb2, hits give low values 0.959 | locus YPR141C, strain kar3, hits give low values 0.957 | locus YPR167C, strain met16, hits give low values 0.945
active: locus YKR001C, strain vps1, hits give low values 0.812 | locus YLR039C, strain RIC1, hits give low values 0.513 | locus YLR221C, strain rsa3, hits give low values 0.863 | locus YLR262C, strain YPT6 (second series), hits give low values 0.669 | locus YLR262C, strain YPT6, hits give low values 0.483 | locus YLR268W, strain sec22, hits give low values 0.832 | locus YLR320W, strain mms22, hits give low values 0.816 | locus YLR371W, strain rom2, hits give low values 0.731 | locus YLR418C, strain cdc73, hits give low values 0.35 | locus YML032C, strain rad52, hits give low values 0.853 | locus YMR231W, strain pep5, hits give low values 0.927 | locus YNL071W, strain lat1, hits give low values 0.736 | locus YNL307C, strain MCK1, hits give low values 0.571 | locus YNR052C, strain pop2, hits give low values 0.882 | locus YOL147C, strain pex11, hits give low values 0.818 | locus YOR144C, strain elg1, hits give low values 0.864 | locus YOR184W, strain ser1, hits give low values 0.744 | locus YOR270C, strain vph1, hits give low values 0.776 | locus YPL051W, strain arl3, hits give low values 0.895 | locus YPR163C, strain tif3, hits give low values 0.757 | strain wtn01, hits give low values 0.864
